# Shown are actives, neighbours in structure and some others; about 0.77% of the full set was active somewhere.
# RecA splice inh – Mtb RecA intein splicing inhibitors, primary screen, biochemical, fluorescence, HTS; 290,000 tested, 0.75% active; AID 2221, 2009; cell-free RecA intein splicing; inhibition, % (no concentration beside the values); in the data active = inhibition above about 30%; inconclusive = no clear call, values can overlap the other calls;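 also: 0% = vehicle wells and 100% = reference inhibitor control wells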
# Mtb RmlCD inh – M. tuberculosis RmlC/RmlD coupled enzyme inhibitors, primary screen, biochemical, compound mixtures, 384-well, from 1536-well plates; dTDP-4-dehydrorhamnose reductase (Mycobacterium tuberculosis (strain ATCC 25618 / H37Rv)) …; RmlC+RmlD coupled enzyme assay, percent inhibition; primary screen in compound mixtures; inhibition, % at 3.6 µM; 160,000 tested, 0.03% active; AID 1533, 2009; in the data active = inhibition mostly above about 34%, no sharp cut-off; inconclusive = no clear call, values can overlap the other calls; inactive = mostly below about 22%
# Target sequence (P9WH09 whole entry, looked up): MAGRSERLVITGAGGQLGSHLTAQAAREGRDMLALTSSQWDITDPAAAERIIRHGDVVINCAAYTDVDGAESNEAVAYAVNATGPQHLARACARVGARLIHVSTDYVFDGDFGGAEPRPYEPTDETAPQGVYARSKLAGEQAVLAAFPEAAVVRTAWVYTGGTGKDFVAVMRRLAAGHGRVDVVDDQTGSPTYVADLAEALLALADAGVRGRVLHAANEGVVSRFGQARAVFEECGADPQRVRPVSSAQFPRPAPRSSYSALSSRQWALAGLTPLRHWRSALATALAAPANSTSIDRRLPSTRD
# Target sequence (P9WH11 whole entry, looked up): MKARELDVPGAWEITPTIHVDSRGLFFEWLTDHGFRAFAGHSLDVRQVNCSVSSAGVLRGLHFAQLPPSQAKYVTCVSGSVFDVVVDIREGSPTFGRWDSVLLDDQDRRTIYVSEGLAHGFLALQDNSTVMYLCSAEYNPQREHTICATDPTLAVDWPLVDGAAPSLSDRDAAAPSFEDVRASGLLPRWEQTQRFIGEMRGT
# GFP chromo cs – counter-screen: blocks GFP chromophore formation, dose response, counter-screen, biochemical, fluorescence, homogeneous. shares compounds with RecA splice inh. cell-free GFP chromophore formation. EC50, µM. 2,100 tested, 83% active. AID 434968, 2010; call rule not given here
# Starred values were filed as active, the others as inactive; i = inactive; ? = inconclusive; / = no result given.
SMILES,RecA splice inh,Mtb RmlCD inh,GFP chromo cs
COc1ccc(-c2cc(=O)[nH][nH]2)cc1OC,99*,4,0.97*
COc1ccccc1N(CC(O)COc1ccccc1)S(=O)(=O)c1ccccc1 (stereo not given),-2,3,/
CC1=NN(c2ccccc2)C(=O)/C1=C/c1ccc(-c2ccc(C)c(C(=O)O)c2)o1,3,/,/
CC1=NNC(=O)C1C(c1ccccc1)C1C(=O)NN=C1C (stereo not given),98*,-11,0.41*
COc1ccc(Nc2nc(N3CCCCC3)nc(N3CCCCC3)n2)c(OC)c1,1,/,/
CC(=O)C1=C(c2ccc(Br)cc2)C(=O)c2ccccc2C1=O,58*,/,3.1*
O=C(CCc1nnc(CCCc2ccccc2)o1)N1CCCCCC1,-6,1,/
COc1ccc(-c2csc(CCN3N=C(C)CC3=O)n2)cc1,86*,5,4.8*
CN1c2ccccc2C(C)(C)C12C=Cc1cc(O)ccc1O2 (stereo not given),6,/,/
CC(C)c1ccc(C2C(C(=O)c3ccco3)=C(O)C(=O)N2CCN2CCOCC2)cc1 (stereo not given),0,/,/
Cc1ccccc1N1CC(O)(c2cccs2)[N+]2=C1CCCC2 (stereo not given),-3,11,/
CC(C)=CC(=O)Nc1ccc(Cl)cc1,-1,-9,/
C/C(CC(=O)Nc1ccccn1)=N\NC(=O)c1ccccc1O,0,/,/
Nc1nccnc1C(=O)OCC(=O)C12CC3CC(CC(C3)C1)C2,-1,/,/
COc1ccc(Nc2nc(N3CCCCC3)nc3ccccc23)c(OC)c1,93*,/,>38
Nc1nc(-c2ccco2)nn1C(=O)c1ccccc1,15,/,/
CC1=NN(c2ccc(C(=O)O)cc2)C(=O)/C1=C\c1ccc(OC(=O)c2cccs2)cc1,93*,8,2.6*
Nc1nc(-c2ccc(Cl)cc2)c(S(=O)(=O)c2ccccc2)s1,3,13,/
CCS(=O)(=O)Nc1ccc(-c2nnc(SCC(=O)c3cccc(OC)c3)o2)cc1,1,-9,/
C=CCNC(=S)Nc1sc2c(c1C(=O)OCC)CCN(C(=O)OCC)C2,-3,9,/
O=C(/C=C\Nc1cccc(F)c1)c1ccc2c(c1)OCO2,-2,0,/
CCNC(=O)N1CCCC(C(=O)c2ccc(OC)c(OC)c2)C1 (stereo not given),4,5,/
CC1=NN(c2ccc(Cl)cc2)C(=O)C1,96*,-8,3.5*
O=c1ccc(Br)c[nH]1,1,8,/
CS(=O)(=O)c1nc(-c2ccco2)cc(C(F)(F)F)n1,40*,/,>38
SMILES,RecA splice inh,Mtb RmlCD inh,GFP chromo cs
O=C(NCc1ccco1)/C(=C/c1ccc(C(F)(F)F)cc1)c1nc2ccccc2[nH]1,13,-1,/
CC(C)(CNC(=O)CCNC(=O)c1ccc(Br)cc1)N1CCOCC1,0,/,/
Cc1ccc(C)c(S(=O)(=O)/N=C2\C=C(NS(=O)(=O)c3ccccc3)C(=O)c3ccccc32)c1,75*,/,5.4*
CCn1ccnc1CN1CCCC(C(=O)c2cccc(C(F)(F)F)c2)C1 (stereo not given),1,-12,/
COc1ccc(NC(=O)Cc2ccc(Cl)c(Cl)c2)cn1,7,-8,/
CCOC(=O)c1nnc(-c2ccc(C)cc2)nc1Sc1ccccc1Cl,22,/,/
O=C1C(C=Nc2ccccc2O)=C(O)c2ccccc21,-3,5,/
O=C(NC1C(=O)NNC1c1ccccc1)c1ccccc1 (stereo not given),69*,11,25*
N#CC1=C(N)Oc2n[nH]c(-c3ccccc3)c2C1c1cccnc1 (stereo not given),80*,/,17*
COc1ccc(OCc2cc(C(=O)NC3CCOC(C)(C)C3)no2)c2ccccc12 (stereo not given),54*,/,12*
Cc1ccc(NC(=O)CC(C)CC2=NS(=O)(=O)c3ccccc3N2)cc1 (stereo not given),1,/,/
CC(=O)Nc1nc(-c2ccc3ccccc3c2)cs1,1,/,/
COc1cc2[nH]c(=S)n(CCN3CCOCC3)c(=O)c2cc1OC,0,1,/
Cc1ccc(NC(=O)c2nc(S(=O)(=O)Cc3ccccc3)ncc2Cl)cc1,66*,/,40*
CN1CCN(C(=O)c2cnn3c(C(F)F)cc(C4CC4)nc23)CC1,-11,-4,/
CCN(CC)S(=O)(=O)c1ccc(N2CCN(S(=O)(=O)c3ccccc3C#N)CC2)nc1,32*,/,>38
COCCn1c(N)c(C(=O)NCC2CCCO2)c2nc3ccccc3nc21 (stereo not given),i,-9,/
COc1ccc(OC)c(C2C(C#N)=C(N)Oc3c2c(C)nn3-c2ccc(C)cc2)c1 (stereo not given),44*,/,29*
COC(=O)/C(=C1/Oc2cc3c(cc2S1)OCO3)C(F)(F)F,0,6,/
CCN1CCN(CC(=O)n2c3c(c4ccccc42)CC(C)CC3)CC1 (stereo not given),-8,/,/
COc1cc(C(c2c(C)[nH][nH]c2=O)c2c(C)[nH][nH]c2=O)cc(Br)c1OC,99*,/,0.63*
COc1ccc(CCNC(=S)N2CCC(Cc3ccccc3)CC2)cc1OC,4,-11,/
CC1=NN(c2ccccc2)C(=O)/C1=C/c1cccs1,85*,-12,6*
CC(C)(C)c1cc[n+](C2=C([O-])c3ccccc3C(=O)/C2=N\S(=O)(=O)c2ccccc2)cc1,50*,-3,16*
CN1C(=O)/C(=N\OC(=O)c2cccc3ccccc23)c2ccccc21,38*,-2,32*
SMILES,RecA splice inh,Mtb RmlCD inh,GFP chromo cs
O=C(O)c1ccccc1C(=O)NC1CCN(c2nccc(C(F)(F)F)n2)CC1,-3,/,/
O=C(CCCCl)Nc1c2c(nn1-c1ccccc1)CSC2,2,/,/
CC(=O)C(=Cc1ccc(C(=O)O)cc1)C(C)=O,-2,24,/
COc1cccc(N2CCN(c3ccc(N4C(=O)CCC4=O)cc3[N+](=O)[O-])CC2)c1,-2,-9,/
Cc1ccc(-c2[nH]nc3c2C(c2cccnc2)C(C#N)=C(N)O3)cc1 (stereo not given),69*,12,13*
O=c1cc(-c2ccc(C3CCCCC3)cc2)[nH][nH]1,76*,-11,1.9*
CC(Cl)C(=O)NC(=O)NC12CC3CC(CC(C3)C1)C2 (stereo not given),4,1,/
Cc1cc(C(=O)N(C)C)sc1-c1ccccc1,-1,/,/
COc1ccc(CN2CCC(CO)(CCOc3ccccc3)CC2)c(OC)c1C,2,/,/
CN(C)c1nc(N)c([N+](=O)[O-])c(NCc2ccccc2)n1,0,-14,/
O=c1cc(-c2ccccc2)[nH][nH]1,97*,/,2.2*

# Compound activity from PubChem.
